Structures are written as SMILES. Screen size: about 48,000 compounds; about 13,000 (27%) showed an effect of 50% or more. Some of the results follow.

The assay concerns Wolbachia pipientis. Nature of the assay: Anti-Wolbachia Cell-Based Screen. It counts as functional. The arrangement: scale not given: in the data most compounds retested in dose-response had high values. The following applies: 5 µM.
Take `COC(C)(C)CC(C)NC(=O)NC1CCN(Cc2ccccn2)CC1` (configuration not stated): the “Percent Effect” value was 2.912%. The result for `CC(C)CCC1=NC2(CCN(C(=O)CN3CCCC3=O)CC2)C(=O)N1` reads 0.2617%. `O=C(c1cscn1)N1CCC2(CC1)CCN(S(=O)(=O)c1ccccc1)C2`: the “Percent Effect” value is -2.013%. The result for `CCc1ccccc1OC1CN(C(=O)c2cccs2)C1` reads 3.168%.

On to `CCc1nc(Cn2c(=O)n(C)c3ccccc32)no1`, for which the “Percent Effect” value is on record as -3.957%. With `CNC(=O)C(C)CN(C)C(=O)Nc1ccc(F)c(-n2cccc2)c1` (configuration not stated), the “Percent Effect” value is given as -4.138%. For `N#Cc1ccc(F)c(CSCCN2CCOCC2)c1` the value was -32.26%; for `COc1ccc(C[C@H]2CN(C3CCOCC3)CC[C@H]2OCC2CC2)cc1.O=C(O)C(F)(F)F`, -41.15%; for `CN(Cc1ccoc1)C(=O)C1CC(=O)N(Cc2ccncc2)C1` (configuration not stated), 3.123%. The result for `CC(NC(=O)c1ccoc1)C(=O)N(C)Cc1cccc(C(F)(F)F)c1` (configuration not stated) reads 12.38%. For `NC(=O)N1CCCN(C(=O)Nc2cc(-n3cccc3)ccc2F)CC1` the value was -14.58%; for `Cc1ncc(Cl)c(C(=O)N2CC(=O)N(C)c3ccccc32)n1`, -4.054%. Take `CC(=O)N1CCC(c2noc(C3CCC(=O)N3)n2)CC1` (configuration not stated): the “Percent Effect” value is 120.5%.

`Cc1nc(C2CCCN(C(=O)CO)C2)cc(N2CCOCC2)n1` (configuration not stated): the “Percent Effect” value came to -8.444%. For `CC(=O)NCC(=O)N(CCc1ccccc1)C1CCOC1` (configuration not stated) the value was 3.358%; for `Cn1cc(CN2CCC3(CCC(C(=O)NCC4CC4)C3)CC2)cn1.O=C(O)C(F)(F)F` (configuration not stated), 38.61%. For `CCN1CC(O)CN(C(=O)c2ccc(SC)cc2)CC1=O` (configuration not stated) the value was 105.2%; for `COc1ccccc1OCC(=O)NS(=O)(=O)c1ccc(F)cc1F`, -4.254%. The result for `CCN1CCN(C2CCN(Cc3nnc(C(C)C)o3)CC2)C1=O` reads 147.9%; that for `Cc1cc(NC(=O)CCN2CCCC2Cn2cncn2)no1` (configuration not stated), 7.653%; that for `CCCC1c2cccn2CCN1C(=O)c1cc(CC)no1` (configuration not stated), 123.5%. For `Cc1nn(C(C)C)c(C)c1S(=O)(=O)Nc1cccc(F)c1`, the “Percent Effect” value was 2.276%. The result for `CC(C)CNC(=O)CSc1nnc(OC(C)C)s1` reads 1.156%; that for `CC(C)NC(=O)[C@@H]1C[C@H](N)CN1C(=O)c1cc2c([nH]c1=O)CCCC2`, 1.783%; that for `Cc1ccc(NCc2cncc3c2CCN(Cc2ccccn2)C3)nn1.Cl.Cl`, 108.9%. For `CC(C)NC(=O)c1cnc(Sc2nccn2C)c(Cl)c1` the value was 7.154%; for `Cl.Cn1nc(C2CCCN(Cc3ccc(F)cc3)C2)c2nccnc21` (configuration not stated), 103.8%. The result for `Cc1ccc(Cl)cc1NC(=O)C1CC(=O)N(Cc2ccccn2)C1` (configuration not stated) reads -6.487%; that for `COCc1cncc2c1CCN(C(=O)c1cscn1)C2`, 104.1%; that for `O=C(O)C(F)(F)F.O=S(=O)(Cc1ccccc1)N1CCCn2cnc(CN3CCCC3)c2C1`, -19.91%. In the case of `CC(C)(CNC(=O)CSc1nnnn1C1CC1)c1ccccc1F`, the “Percent Effect” value was 14.51%. For `CCOCCCn1c(NC(=O)c2scnc2C)nc2ccccc21` the value was 25.92%; for `COCC(=O)N1CCCC2(CCN(Cc3cccc(C)n3)C2=O)C1.O=C(O)C(F)(F)F` (configuration not stated), -15.33%; for `Cc1noc(CN2Cc3ccccc3CC2c2nnc(C)o2)n1` (configuration not stated), 1.632%. For `CCn1nccc1CN(C)C(=O)Cn1nc(C)cc1C` the value was 69.47%; for `O=C(O)C(F)(F)F.OCCN1CCC2(CCc3cc(-c4ccoc4)ccc32)CC1`, -5.602%. Turning to `CCN(Cc1cccc(-c2ccncc2)c1)S(N)(=O)=O`, the “Percent Effect” value was -1.235%. On to `Cc1noc(-c2cccnc2N(C)Cc2cscn2)n1`, for which the “Percent Effect” value is reported as -2.045%. The result for `C1CCC(c2nc3c(c(N4CCN5CCCC5C4)n2)CCNCC3)C1` (configuration not stated) reads -7.963%; that for `Cn1cccc1C(=O)NCc1cnc2n1CCN(c1ccccn1)C2`, -1.189%. Regarding `COc1ccccc1OCCNC(=O)N1CCC(n2cncn2)CC1`, the “Percent Effect” value is given as 92.74%. For `N#Cc1ccc(F)c(CN2CCCC2Cn2cccn2)c1` (configuration not stated) the value was -3.171%. For `Cc1cccc(C(=O)N2CCO[C@H]3[C@H](OCCN(C)C)CC[C@@H]32)n1` the value was 97.76%; for `CC(=O)N1CC(C(=O)Nc2cccc(OC(F)F)c2)C1`, 13.11%. The result for `Cc1ccccc1Cc1cnc(NC(=O)C2CNC(=O)N2)s1` (configuration not stated) reads 1.413%; that for `CCC[C@H]1CN(C2CCOCC2)C[C@@H]1NC(=O)CCn1ccnc1C`, 0.5076%.

Take `CC(C)Oc1cc(N2CCCC(O)C2)nc(N)n1` (configuration not stated): the “Percent Effect” value is -24.67%. For `CC1=C[C@@H](CN2CCC(O)CC2)[C@H](C(C)C)C[C@H]1Cc1nnc(C)o1` the value was 4.973%. For `CC(C)NC(=O)NCCCc1cccc(F)c1` the value was -3.402%. For `CN(C)C(=O)c1cccc(C2CNCCN2C)c1` (configuration not stated), the “Percent Effect” value came out at 117.5%. For `CN(C(=O)c1ccc(NC(=O)c2cc[nH]n2)cc1)C1CCCCC1`, the “Percent Effect” value is given as -4.101%. The result for `CCOC(=O)c1sc(NC(=O)CN(C)S(C)(=O)=O)c(C#N)c1C` reads 0.9217%; that for `Cc1ccc(CN2CCn3cc(CN(C)Cc4ccco4)nc3C2)o1.O=C(O)C(F)(F)F.O=C(O)C(F)(F)F`, 18.64%; that for `Cc1noc(C)c1CS(=O)(=O)CC(=O)N1c2ccccc2CC1C` (configuration not stated), 25.49%. As to `CC(C)N(C)Cc1noc2c1CN(C(=O)c1cnccn1)CC2`, the “Percent Effect” value amounted to -8.266%. In the case of `Cc1ncsc1-c1nnc(C2CCN(Cc3cccc(Cl)c3)CC2)o1`, the “Percent Effect” value is 113.8%.

For `CNC(=O)c1cccnc1NCc1ccc(Cn2cccn2)cc1`, the “Percent Effect” value is on record as -20.21%. Turning to `CCOCCN1CCN(c2ncccc2C#N)CC1CC` (configuration not stated), the “Percent Effect” value is listed as 98.03%.

Regarding `Cc1cc(CN2CCN(CC3CC3)[C@@H]3CS(=O)(=O)C[C@@H]32)ccc1F`, the “Percent Effect” value was determined as 0.5835%. On to `CCC(CC)C(CNC(=O)Nc1cnn(CCOC)c1)N(C)C` (configuration not stated), for which the “Percent Effect” value is recorded as -1.824%. For `CS(=O)(=O)NCc1cc(-c2cc(F)cc(F)c2)nc(N2CC[C@H](O)C2)n1` the value was 97.73%; for `CCc1ncc2c(n1)CN(C(=O)CC(C)NC(C)=O)C2` (configuration not stated), -5.882%; for `CC(=O)c1cccc(OCCCC(=O)N(C)Cc2ccccn2)c1`, 14.18%. Take `Cc1ccc2cccc(S(=O)(=O)N(C)CC3CCN(C)C3)c2n1` (configuration not stated): the “Percent Effect” value is recorded as 116.7%.

`O=C(c1ccc(-n2ccnc2)cc1)N1CCCC(n2ccnc2)C1` (configuration not stated): the “Percent Effect” value is on record as 120.2%. For `Cc1cnc2n1CCN(C)C21CCN(CC2CC2)CC1.O=C(O)C(F)(F)F.O=C(O)C(F)(F)F.O=C(O)C(F)(F)F` the value was 2.342%; for `CCc1ccc(CN2CCC3(CC2)CNC(=O)CO3)o1.O=C(O)C(F)(F)F`, -11.34%.

The values are drawn from ChEMBL document CHEMBL3988442, “University of Dundee, Small-Polar-MMV Screening Library” (2021).
